About 1,900 (0.58%) of roughly 330,000 compounds were called active. Not shown: some 4% with an inconclusive outcome. Rule as the data show it: inconclusive = inhibition above about 70% without an active follow-up result; inactive = below that. The list is a sample of the results. Measured potencies and affinities stand elsewhere.
Test: M. tuberculosis growth inhibition, HTS (AID 449762);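 also: bacterial growth assessed after seven days of incubation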
Details: M. tuberculosis H37Rv growth inhibition, 7H9 media; at 25 µM; stronger effect = higher value

Q: Which inhibition does the source give for `Cc1ccc(Nc2nc(N)nc(CN3CCN(C)CC3)n2)cc1` here?
A: Its inhibition is -7.52% (inactive).

Q: With `COc1ccc(Nc2nc(N)nc(CN3CCc4ccccc4C3)n2)cc1` as the compound, how does the inhibition read?
A: The inhibition was 7.44% (inactive).

Q: With `CCC(C)c1ccc(OCC(=O)O)cc1` (centres undefined) as the compound, how does the inhibition read?
A: The inhibition was -1.06% (inactive).

Q: For `CCOc1cc(C(N)=O)cc(Br)c1OC`, which inhibition is on record?
A: Its inhibition is -2.81% (inactive).

Q: With `COC(=O)c1ccc(COC(=O)c2ccc(CO)cc2)o1` as the compound, how does the inhibition read?
A: Its inhibition is 9.22% (inactive).

Q: Which inhibition does the source give for `CC(C)COC(=O)NCCCOC(=O)Nc1ccccc1` here?
A: Its inhibition is 2.06% (inactive).

Q: Which inhibition does the source give for `Cc1ccc(C)c(NC(=O)CCc2c(C)nn(-c3ccc(N4CCCCC4)nn3)c2C)c1` here?
A: The inhibition was -0.31% (inactive).

Q: With `COc1ccccc1CNC(=O)CSc1nc(C)cs1` as the compound, how does the inhibition read?
A: The inhibition was -6.19% (inactive).

Q: For `CN(CCOc1ccc(Cl)cc1)C(=O)CN1C(=O)NC2(CCCC2)C1=O`, which inhibition is on record?
A: Its inhibition is -10.9% (inactive).

Q: For `Fc1ccc(OCCOCCN2CCNCC2)cc1`, which inhibition is on record?
A: The inhibition was -3.98% (inactive).

Q: For `COc1ccc(C[C@H]2CN3C(=NC[C@H]3C)N2CCNC(=O)CCC2CCCCC2)cc1`, which inhibition is on record?
A: The inhibition was 2.73% (inactive).

Q: With `COc1ccc(C[C@H]2CN3C(=NC[C@@H]3C)N2CCNC(=O)CCC2CCCCC2)cc1` as the compound, how does the inhibition read?
A: The inhibition was -0.84% (inactive).

Q: Which inhibition does the source give for `O=C1C(Cc2ccccc2)Nc2ncnc(N3CCN(c4ccccc4)CC3)c2N1Cc1ccc(Br)cc1` (centres undefined) here?
A: The inhibition was 0.68% (inactive).

Q: With `COc1ccc(C2CC(=O)C3=C(C2)Nc2ccccc2N(C(C)=O)C3c2ccco2)cc1` (centres undefined) as the compound, how does the inhibition read?
A: The inhibition was -14% (inactive).

Q: For `CC(CN1CCOCC1)C(=O)c1ccccc1` (centres undefined), which inhibition is on record?
A: Its inhibition is 3.78% (inactive).

Q: For `O=C(c1ccc(F)cc1)C(CN1CCOCC1)c1ccccc1` (centres undefined), which inhibition is on record?
A: Its inhibition is 3.13% (inactive).

Q: For `COc1ccc(C(NC(=O)c2cccc(F)c2)c2ccccc2)cc1` (centres undefined), which inhibition is on record?
A: Its inhibition is -16.4% (inactive).

Q: Which inhibition does the source give for `C=CCn1cnc2c(nnn2-c2cc(C)cc(C)c2)c1=O` here?
A: The inhibition was 7.46% (inactive).

Q: For `Cc1ccc(C(=O)NN(CCC(=O)NC(C)(C)C)C2=NS(=O)(=O)c3ccccc32)cc1`, which inhibition is on record?
A: The inhibition was 3.72% (inactive).

Q: Which inhibition does the source give for `O=C(O)c1ccc(Cl)c(S(=O)(=O)N(Cc2ccccc2)c2ccccc2)c1` here?
A: The inhibition was -3.72% (inactive).

Q: With `CC1(C)CC(NC(=O)c2cccc(S(=O)(=O)N(Cc3ccccc3)c3ccccc3)c2)CC(C)(C)N1` as the compound, how does the inhibition read?
A: Its inhibition is -5.74% (inactive).

Q: Which inhibition does the source give for `Cc1nn(CCCC(=O)N2CCN(c3ccc(F)cc3)CC2)c(C)c1[N+](=O)[O-]` here?
A: The inhibition was 2.18% (inactive).

Q: For `Cc1cc[n+](CC[n+]2ccc(C)cc2)cc1`, which inhibition is on record?
A: Its inhibition is -0.82% (inactive).

Q: With `CCC(C)(C)c1ccc(OCC(=O)N(C)C)c(C(C)(C)CC)c1` as the compound, how does the inhibition read?
A: Its inhibition is -12.9% (inactive).

Q: Which inhibition does the source give for `CCc1ccc(C(=O)Nc2ccc3nc(C)ccc3c2)cc1` here?
A: Its inhibition is 0.01% (inactive).

Q: For `CCc1nc2ccccc2c(C(=O)Nc2cccc(C)c2)c1C`, which inhibition is on record?
A: The inhibition was 7.7% (inactive).

Q: Which inhibition does the source give for `CCc1nc2ccccc2c(C(=O)Nc2ccc(C)cc2)c1C` here?
A: Its inhibition is 4.44% (inactive).

Q: With `CCOC(=O)C1CCCN(CC(O)COc2cccc(C)c2)C1` (centres undefined) as the compound, how does the inhibition read?
A: Its inhibition is -3.72% (inactive).

Q: For `COc1ccccc1C(=O)N/C(=C\c1ccccc1)C(=O)NC(Cc1ccccc1)C(=O)O` (centres undefined), which inhibition is on record?
A: The inhibition was -6.9% (inactive).

Q: With `Cc1ccc(NC(=O)CSCC(=O)N=c2sccn2C)cc1` as the compound, how does the inhibition read?
A: The inhibition was -9.96% (inactive).

Q: For `CCc1nc2c(c(=O)c3ccccc3n2C)c(=O)n1C1CCCCCC1`, which inhibition is on record?
A: The inhibition was 6.04% (inactive).

Q: With `Cc1nc2c(c(=O)c3ccccc3n2C)c(=O)n1C1CCCCCC1` as the compound, how does the inhibition read?
A: The inhibition was -2.45% (inactive).

Q: For `COc1ccc(OC)c(S(=O)(=O)N2CCCCC2C(=O)O)c1` (centres undefined), which inhibition is on record?
A: The inhibition was -12.8% (inactive).

Q: With `COc1ccccc1N1CCN(CCCCOc2c(OC)cccc2OC)CC1` as the compound, how does the inhibition read?
A: The inhibition was 4.13% (inactive).

Q: For `COc1ccccc1OCCCCN1CCN(c2ccccc2OC)CC1`, which inhibition is on record?
A: The inhibition was -3.03% (inactive).

Q: Which inhibition does the source give for `CN(C)c1cccc2c1c(NC(=O)c1ccc(F)cc1)nn2C` here?
A: The inhibition was -5.17% (inactive).

Q: Which inhibition does the source give for `Cc1nc2c(c(=O)[nH]1)C(c1ccc([N+](=O)[O-])cc1)c1c(c3ccccc3oc1=O)O2` (centres undefined) here?
A: The inhibition was 4.87% (inactive).

Q: Which inhibition does the source give for `O=S(=O)(NC1CC(NS(=O)(=O)OCC(Cl)(Cl)Cl)C2CCCCC12)OCC(Cl)(Cl)Cl` (centres undefined) here?
A: The inhibition was 4.68% (inactive).

Q: Which inhibition does the source give for `CCC1Oc2ccc(C)cc2N(CC(=O)N2CCCC2)C1=O` (centres undefined) here?
A: Its inhibition is 9.77% (inactive).

Q: With `CC1(C)Oc2ccc3ccc(=O)oc3c2/C(=C/O)C1=O` as the compound, how does the inhibition read?
A: The inhibition was 2.64% (inactive).

Q: For `COC1=Cc2c(ccc3ccc(=O)oc23)OC1(C)C`, which inhibition is on record?
A: The inhibition was 1.79% (inactive).

Q: For `O=C(OCc1nnc(-c2ccc(Cl)cc2)o1)C12CC3CC(CC(O)(C3)C1)C2`, which inhibition is on record?
A: Its inhibition is 7.22% (inactive).

Q: Which inhibition does the source give for `CCOC(=O)c1cc(C(=O)NC(C)c2ccccc2)c(C)[nH]c1=O` (centres undefined) here?
A: The inhibition was -4.64% (inactive).

Q: Which inhibition does the source give for `CCOC(=O)c1nnc(-c2ccccc2)nc1Sc1c(Cl)cccc1Cl` here?
A: Its inhibition is 4.17% (inactive).

Q: For `CCOC(=O)c1nnc(-c2ccccc2)nc1NC`, which inhibition is on record?
A: Its inhibition is -30.8% (inactive).

Q: With `CCOC(=O)c1c(NCc2ccccc2)n[nH]c1C` as the compound, how does the inhibition read?
A: Its inhibition is -5.08% (inactive).

Q: Which inhibition does the source give for `CCOC(=O)c1nnc(-c2ccc(C)cc2)nc1Sc1ccccc1Cl` here?
A: The inhibition was 13.5% (inactive).

Q: For `O=C(CCN1C(=O)/C(=C\c2ccccc2Cl)SC1=S)Nc1cccnc1`, which inhibition is on record?
A: Its inhibition is 2.83% (inactive).

Q: Which inhibition does the source give for `CC(=O)C1C2c3ccccc3OC1(C)N=c1s/c(=C/c3cn(C)nc3C)c(=O)n12` (centres undefined) here?
A: The inhibition was 1.62% (inactive).

Q: Which inhibition does the source give for `COC(=O)C1C2c3ccccc3OC1(C)N=c1s/c(=C/c3cn(C)nc3C)c(=O)n12` (centres undefined) here?
A: Its inhibition is -3.81% (inactive).

Q: With `COc1ccc(-c2cc3ccccc3oc2=O)cc1NC(=O)c1cccnc1` as the compound, how does the inhibition read?
A: The inhibition was 4.8% (inactive).

Q: For `COc1ccc(-c2cc3ccccc3oc2=O)cc1NC(=O)c1ccc(Br)o1`, which inhibition is on record?
A: Its inhibition is -2.95% (inactive).

Q: Which inhibition does the source give for `Cn1c(-c2nonc2N)nc2ccccc21` here?
A: The inhibition was 0.49% (inactive).

Q: With `COc1ccccc1C(c1c(N)n(C)c(=O)n(C)c1=O)C(C)[N+](=O)[O-]` (centres undefined) as the compound, how does the inhibition read?
A: Its inhibition is 43.9% (inactive).

Q: Which inhibition does the source give for `CC(C(c1cccs1)c1c(N)n(C)c(=O)n(C)c1=O)[N+](=O)[O-]` (centres undefined) here?
A: The inhibition was -8.45% (inactive).

Q: With `O=C(CSCc1cc(=O)n2nc(C3CC3)sc2n1)Nc1ccc(F)cc1` as the compound, how does the inhibition read?
A: The inhibition was -2.05% (inactive).

Q: Which inhibition does the source give for `C[C@H](NC(=O)c1nc[nH]c1C(=O)NC1CCN(C(=O)OC(C)(C)C)CC1)C(=O)OCc1ccccc1` here?
A: Its inhibition is -4.49% (inactive).

Q: Which inhibition does the source give for `CC(C)(C)OC(=O)N1CCC(NC(=O)c2[nH]cnc2C(=O)N[C@@H](Cc2ccccc2)C(=O)OCc2ccccc2)CC1` here?
A: The inhibition was -4.13% (inactive).

Q: For `Cc1ccc(NC2CCCN(C(=O)c3cccc4nccnc34)C2)cc1C` (centres undefined), which inhibition is on record?
A: Its inhibition is -9.4% (inactive).

Source: PubChem BioAssay AID449762 (Southern Research Specialized Biocontainment Screening …, 2010)
